Legend:
Details in all cases: concentration: 1 μM, replicates: in singlicate; n = 1
TTK = test system: TTK
TXK = test system: TXK
[1] = test system: TYK2(JH1domain-catalytic)
[2] = test system: TYK2(JH2domain-pseudokinase)
TYRO3 = test system: TYRO3
ULK1 = test system: ULK1
ULK2 = test system: ULK2
ULK3 = test system: ULK3
VEGFR2 = test system: T1, VEGFR2
T1 construct: gene KDR

VPS34 = test system: T2, VPS34
T2 construct: gene PIK3C3

VRK2 = test system: VRK2
WEE1 = test system: WEE1
WEE2 = test system: WEE2
WNK1 = test system: WNK1
WNK2 = test system: WNK2
WNK3 = test system: WNK3
WNK4 = test system: WNK4
YANK1 = test system: T3, YANK1
T3 construct: gene STK32A

YANK2 = test system: T4, YANK2
T4 construct: gene STK32B

YANK3 = test system: T5, YANK3
T5 construct: gene STK32C
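Note: KINOMEscan kinase panel screen.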

SMILES | %Inh (TTK) [%] | %Inh (TXK) [%] | %Inh [1] [%] | %Inh [2] [%] | %Inh (TYRO3) [%] | %Inh (ULK1) [%] | %Inh (ULK2) [%] | %Inh (ULK3) [%] | %Inh (VEGFR2) [%] | %Inh (VPS34) [%] | %Inh (VRK2) [%] | %Inh (WEE1) [%] | %Inh (WEE2) [%] | %Inh (WNK1) [%] | %Inh (WNK2) [%] | %Inh (WNK3) [%] | %Inh (WNK4) [%] | %Inh (YANK1) [%] | %Inh (YANK2) [%] | %Inh (YANK3) [%]
O=C(O)COc1ncnc2cc(-c3ccc4[nH]ncc4c3)sc12 | 0 | 14 | 29 | 55 | 0 | 43 | 26 | 33 | 36 | 27 | 8 | 0 | 6 | 7 | 32 | 1 | 23 | 12 | 4 | 14
CCn1c(-c2cccnc2O)nc2cnccc21 [SB-736715] | 0 | 0 | 0 | 0 | 0 | 0 | 0 | 0 | 0 | 0 | 77 | 0 | 84 | 0 | 24 | 0 | 0 | 0 | 0 | 0
CN(C)CCN(C)C(=O)c1cc(-c2ccncc2)c(-c2ccc(Cl)c(O)c2)o1.Cl.Cl [SB-710397] | 0 | 4 | 43 | 45 | 0 | 13 | 0 | 9 | 0 | 0 | 24 | 0 | 5 | 15 | 0 | 38 | 47 | 49 | 71 | 35
COc1cc2ncn(-c3cc(OCC4CCCO4)c(C(N)=O)s3)c2cc1OC (stereo not shown) [GSK204607] | 0 | 9 | 15 | 31 | 0 | 0 | 0 | 0 | 8 | 0 | 19 | 9 | 3 | 0 | 8 | 12 | 35 | 9 | 0 | 0
Nc1ncnc2[nH]c(-c3ccccc3)nc12 [AH5015] | 0 | 34 | 38 | 99.3 | 0 | 33 | 5 | 20 | 0 | 0 | 30 | 0 | 0 | 10 | 9 | 13 | 19 | 98 | 4 | 9
Cc1cccc(-c2cc(Nc3ccncc3)c3ccccc3n2)n1 [GSK223675] | 0 | 87 | 0 | 22 | 0 | 13 | 0 | 6 | 15 | 0 | 0 | 20 | 0 | 4 | 0 | 1 | 0 | 2 | 0 | 0
Cc1nnc(-c2ccc3occ(-c4ccc(S(C)=O)cc4)c3c2)[nH]1 (stereo not shown) | 8 | 0 | 8 | 59 | 0 | 4 | 23 | 14 | 1 | 88 | 0 | 0 | 32 | 0 | 19 | 0 | 0 | 0 | 0 | 0
CCCc1ccc(S(=O)(=O)NC2CCN(c3ccnc(Nc4ccc(F)cc4)n3)C2)cc1 (stereo not shown) [GSK1379715] | 0 | 73 | 26 | 30 | 0 | 16 | 0 | 4 | 0 | 0 | 7 | 6 | 0 | 17 | 0 | 20 | 4 | 18 | 0 | 100
CCn1c(-c2ccccn2)nc2cnccc21 [SB-736398] | 0 | 10 | 21 | 45 | 0 | 8 | 0 | 0 | 0 | 4 | 26 | 0 | 0 | 0 | 3 | 37 | 36 | 0 | 0 | 32
Cc1cccc(-c2nc(C)cc(Nc3ccncc3)n2)n1 [GSK257997] | 0 | 0 | 0 | 15 | 21 | 0 | 0 | 6 | 0 | 11 | 0 | 9 | 2 | 6 | 6 | 6 | 0 | 10 | 0 | 5
Cc1cc(-c2ccc3c(c2)CC[C@@H](N[C@@H](C)c2ccccc2)C3)cnc1N.Cl [GW412617] | 0 | 16 | 24 | 6 | 17 | 19 | 8 | 16 | 1 | 68 | 0 | 18 | 11 | 0 | 0 | 7 | 0 | 2 | 4 | 33

From paper PMC5540273 (PLoS ONE, 2017)
